Experimental data as given in PubChem BioAssay (NCATS).
Inconclusive results are not listed. Active and inactive are the calls of the source. Unless noted, calls come from the whole dose curve; as a rule, active = well fitted curve in either direction with a large enough effect (not every such curve was filed as active); inconclusive = small, poorly fitted or top-dose-only effect, or another doubt; inactive = flat fitted curve, though single readings scatter.

What was measured:
[1] = target: Lysosomal acid glucosylceramidase (Homo sapiens) (UniProt P04062); assay: Glucocerebrosidase-p2 (AID 348; in the data active = potency below about 10 µM; note: potency is the fitted concentration of half-maximal effect); conditions: purified GBA, blue fluorogenic substrate, 40 min
In short: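 Compounds titrated from 0.6 nM upwards against 0.2 nM enzyme in pH 5.9 citric acid/KH2PO4, taurocholate, tween-20; blue fluorogenic substrate 80 uM, 40 min room temperature, stopped and read Ex 365/Em 440 for AC50.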

[2] = AP1 Signaling Pathway (AID 357); conditions: ME-180 AP-1-bla reporter, EGF-induced, beta-lactamase ratio, 5 h; at 7.69 µM (top of the series) unless noted;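 note: ME-180 reporter cells stimulated with EGF at its EC50 level; % is set by controls: 0 for no effect and ±100 for the full control effect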
In short: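 In this screen, ME-180 cells in Opti-MEM with 0.5% dialyzed FBS received EC50 EGF and compound titrations for 5 h. AP-1 reporter beta-lactamase was detected via CCF4 ratio, giving AC50 for positive and negative modulators.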

[3] = target: Cytochrome P450 1A2 (Homo sapiens) (UniProt P05177); assay: p450-cyp1a2 (AID 410; calls by dose curve; note: potency is the fitted concentration of half-maximal effect;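 for activity change, negative = inhibition: -100% = full effect of reference inhibitor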); conditions: recombinant CYP1A2, luciferin-ME demethylation, luminescence; series mostly up to 57 µM
In short: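 Human CYP1A2 (20nM) demethylated Luciferin-ME at its Km (100uM) in 100mM KPO4. After 10 min compound preincubation, NADPH regeneration ran the reaction 60 min at room temperature. Luciferin was read by luminescence, normalized to 57 uM furafylline.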

[4] = NFAT Signaling Pathway (AID 444); conditions: Jurkat NFAT-bla M1, carbachol, beta-lactamase ratio, 5 h; at 7.69 µM (top of the series) unless noted;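 note: carbachol stimulus at about its EC50 of 1 µM final; % is set by controls: 0 for no effect and ±100 for the full control effect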
In short: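 Jurkat cells with NFAT-driven β-lactamase reporter and co-expressed M1 receptor, stimulated with carbachol (final 1 uM, ~EC50), compound titration, 5 h at 37 °C. CCF4 loaded 1 h at RT; 460/530 nm ratio gave %activity and AC50.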

[5] = target: Glucocorticoid receptor (Homo sapiens) (UniProt P04150); assay: GR-EFC Redistribution (AID 451; calls by dose curve; note: potency is the fitted concentration of half-maximal effect); conditions: CHO-K1 GR-EFC translocation, beta-gal luminescence, 2 h
In short: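 CHO-K1 cells expressing nuclear EA and GR-ED fragments of b-gal; compounds titrated up to 46 uM final, 2 h at 37 C. GR nuclear translocation read as complemented b-gal luminescence after 1 h RT detection.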

[6] = target: Mitogen-activated protein kinase 10 (Mus musculus) (UniProt Q61831); assay: JNK3 AlphaScreen Assay (AID 530); conditions: JNK3 lysate, c-Jun phosphorylation; series mostly up to 57.1 µM;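 note: kinase came from lysate of stimulated human HepG2 cells; signal reports phosphorylation of biotinylated GST-cJun 1-79 at Ser73 with 10 µM ATP; % is set by controls: 0 for no effect and ±100 for the full control effect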
In short: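 qHTS format: compounds tested as titrations against IL-1beta/TNF-alpha-activated HepG2 lysate JNK3 with biotin-GST-cJun substrate and 10 uM ATP at room temperature. Loss of anti-phospho-cJun AlphaScreen signal indicates inhibition.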

[7] = target: 3',5'-cyclic-AMP phosphodiesterase 4B (Homo sapiens) (UniProt Q07343); assay: qHTS Assay for Inhibitors of PDE-IV (AID 607; active = well fitted activation curve with a large enough effect in the main read-out, with a control signal flat, not every such curve was filed as active; note: % of control where 0% means no effect); conditions: HEK293 ACTOne CNG channel cells, membrane potential fluorescence; series mostly up to 22.9 µM
In short: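 Live HEK293 cells with a modified cyclic nucleotide-gated (CNG) channel report intracellular cAMP via membrane-potential dye fluorescence (ex 535/em 590 nm). Endogenous PDE-IV was targeted. Compounds were tested at up to 22.9 uM final; RO 20-1724 100 uM served as control.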

[8] = target: Cytochrome P450 3A4 (Homo sapiens) (UniProt P08684); assay: qHTS Assay for Activators of Cytochrome P450 3A4 (AID 885; active = well fitted curve in the direction sought with a large enough effect; an effect the other way counts as inactive or inconclusive; note: nearly all actives have a fitted effect of over 65% in size); conditions: recombinant CYP3A4, Luciferin-PPXE luminescence, 60 min; series mostly up to 57.1 µM
In short: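 Quantitative HTS format: compounds preincubated with 20nM human CYP3A4 and Luciferin-PPXE substrate at KM, reaction started by NADPH regeneration, stopped after 60 min, luciferase luminescence read 20 min later.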

[9] = qHTS Assay for Lipid Storage Modulators (AID 1519; calls by dose curve); conditions: Drosophila S3 cells, BODIPY lipid droplet/cell ratio, laser cytometry, cells loaded with oleic acid; for activity change, negative = inhibition: at 57.5 µM (top of the series)
In short: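 Cells seeded at 5,000 per well were treated with compounds over a concentration series and loaded with oleic acid (400 uM, as added). Lipid droplet fluorescence (488 nm excitation, 500-530 nm channel) was read by laser-scanning cytometry and normalized to 20 uM Triacsin C.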

[10] = Stat Signaling Pathway (AID 446); conditions: ME-180 (cervical carcinoma) SIE beta-lactamase reporter, IL-6 stimulated, 5 h; at 7.69 µM (top of the series) unless noted;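 note: ME-180 cervical cancer cells given 40 pM IL-6 alongside compound; SIE-controlled beta-lactamase reporter measured as 460/530 nm FRET emission ratio; % is set by controls: 0 for no effect and ±100 for the full control effect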
In short: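 IL-6/STAT signaling read in ME-180 cells via an SIE beta-lactamase reporter. Stimulus was 40 pM IL-6 (its AC50) for 5 hrs, so both activation and inhibition register.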

[11] = target: Glucocorticoid receptor (Homo sapiens) (UniProt P04150); assay: GR-GFP Redistribution (AID 450;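 active = compounds whose dose series gives a full or clear partial fitted curve of increased nuclear translocation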; note: potency is the fitted concentration of half-maximal effect); conditions: U2OS GR-GFP nuclear translocation, laser cytometry, 2 h
[12] = target: Dual specificity protein kinase CLK4 (Homo sapiens) (UniProt Q9HAZ1); assay: qHTS Assay for Inhibitors of CDC-like Kinase 4 (Kinase-Glo Assay) (AID 1770; active = well fitted curve in the direction sought with a large enough effect; an effect the other way counts as inactive or inconclusive; note: % is set by controls: 0 for no effect and ±100 for the full control effect; nearly all actives have a fitted effect of over 65% in size); conditions: recombinant Clk4, Kinase-Glo ATP depletion luminescence; series mostly up to 66.7 µM
In short: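 Recombinant human Clk4 (25 nM) phosphorylated RS repeat peptide (100 uM) with 1 uM ATP in Tris pH 7.5/MgCl2/EGTA/DTT/Triton buffer for 4.5 h at room temperature. Residual ATP was quantified by Kinase-Glo luciferase luminescence.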

[13] = target: Dual specificity protein kinase CLK4 (Homo sapiens) (UniProt Q9HAZ1); assay: qHTS Assay for Inhibitors of CDC-like Kinase 4 (ADP-Glo Assay) (AID 1771; active = well fitted curve in the direction sought with a large enough effect; an effect the other way counts as inactive or inconclusive; note: % is set by controls: 0 for no effect and ±100 for the full control effect; nearly all actives have a fitted effect of over 70% in size); conditions: recombinant CLK4, ADP-Glo luminescence; series mostly up to 80 µM
In short: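 Clk4 (25 nM) was incubated 1 hr at room temperature with 100 uM RS repeat peptide and 1 uM ATP in buffer with 2 mM MgCl2, 0.5 mM EGTA, 2.5 mM DTT. ADP formed was quantified by ADP-Glo luminescence.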

[14] = target: Dual specificity protein kinase CLK4 (Homo sapiens) (UniProt Q9HAZ1); assay: qHTS Assay for Inhibitors of CDC-like Kinase 4 (ADP-FP Assay) (AID 1795; active = well fitted curve in the direction sought with a large enough effect; an effect the other way counts as inactive or inconclusive; note: % is set by controls: 0 for no effect and ±100 for the full control effect; nearly all actives have a fitted effect of over 60% in size); conditions: Transcreener ADP fluorescence polarization; series mostly up to 50 µM
In short: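 Recombinant human Clk4 (6.25 nM) phosphorylated RS repeat peptide (100 uM) with 1 uM ATP in Tris pH 7.5/MgCl2/EGTA/DTT/Triton buffer for one hour. ADP was quantified by Transcreener competitive fluorescence polarization against an ADP calibration curve.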

[15] = target: Ubiquitin carboxyl-terminal hydrolase 1 (Homo sapiens) (UniProt O94782); assay: Inhibitors of USP1/UAF1: Pilot qHTS (AID 504865; active = well fitted curve in the direction sought with a large enough effect; an effect the other way counts as inactive or inconclusive;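 note: rhodamine fluorescence freed from ubiquitin-rhodamine substrate followed over time; top concentration of the series differs between compounds; % is set by controls: 0 for no effect and ±100 for the full control effect; nearly all actives have a fitted effect of over 35% in size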); conditions: purified USP1/UAF1, Ub-rhodamine cleavage fluorescence; series mostly up to 54.9 µM
In short: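 USP1/UAF1 complex (1nM) preincubated with compound 15 min at room temperature, then Ub-Rho substrate (150nM final) added. Fluorescence read kinetically at 480/540 nm, 6 reads every 60 seconds. Buffer: 50mM HEPES pH 7.8, 0.5mM EDTA, 0.1 mg/ml BSA, 1mM TCEP, 0.01% Tween-20.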

[16] = target: Cytochrome P450 2C19 (Homo sapiens) (UniProt P33261); assay: qHTS Assay for Inhibitors and Substrates of Cytochrome P450 2C19 (AID 899; active = well fitted curve in the direction sought with a large enough effect; an effect the other way counts as inactive or inconclusive; note: potency is the fitted concentration of half-maximal effect; nearly all actives have a fitted effect of over 60% in size); conditions: recombinant CYP2C19, luciferin-H EGE luminescence; series mostly up to 57.1 µM
In short: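 Signal comes from luciferase acting on luciferin released by CYP2C19-mediated hydroxylation of Luciferin-H EGE, 10uM (KM). Assay mix: 5nM enzyme, 50mM KPO4; 60 min at 37C with NADPH regeneration. Data normalized against 57uM ketoconazole.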

[17] = measured here: cell count channel max response
[18] = measured here: lipid channel max response

Chain of Glucocorticoid receptor (Homo sapiens) (P04150 whole entry, looked up, the tested form may be a part): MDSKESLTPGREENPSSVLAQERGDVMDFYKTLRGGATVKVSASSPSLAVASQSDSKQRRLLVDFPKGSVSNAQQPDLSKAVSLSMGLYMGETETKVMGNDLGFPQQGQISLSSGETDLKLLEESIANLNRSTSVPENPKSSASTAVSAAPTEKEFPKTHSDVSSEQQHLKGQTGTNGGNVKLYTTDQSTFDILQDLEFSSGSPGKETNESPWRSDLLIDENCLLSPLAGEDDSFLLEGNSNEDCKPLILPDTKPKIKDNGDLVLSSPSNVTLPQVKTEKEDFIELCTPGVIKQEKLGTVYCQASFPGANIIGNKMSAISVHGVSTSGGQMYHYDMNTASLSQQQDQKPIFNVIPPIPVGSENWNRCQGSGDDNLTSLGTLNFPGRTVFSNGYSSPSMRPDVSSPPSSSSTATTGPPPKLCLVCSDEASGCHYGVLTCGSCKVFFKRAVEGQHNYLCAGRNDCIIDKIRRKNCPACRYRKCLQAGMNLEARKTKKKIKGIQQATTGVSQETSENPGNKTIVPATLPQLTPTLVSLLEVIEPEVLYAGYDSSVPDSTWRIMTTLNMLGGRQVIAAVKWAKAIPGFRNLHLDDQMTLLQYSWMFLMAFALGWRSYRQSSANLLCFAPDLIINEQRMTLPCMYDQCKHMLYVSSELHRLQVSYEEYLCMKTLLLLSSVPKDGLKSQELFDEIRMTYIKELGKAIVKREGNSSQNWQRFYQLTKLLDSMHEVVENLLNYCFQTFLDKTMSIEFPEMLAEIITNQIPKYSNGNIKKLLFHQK
Chain of Lysosomal acid glucosylceramidase (Homo sapiens) (P04062 whole entry, looked up): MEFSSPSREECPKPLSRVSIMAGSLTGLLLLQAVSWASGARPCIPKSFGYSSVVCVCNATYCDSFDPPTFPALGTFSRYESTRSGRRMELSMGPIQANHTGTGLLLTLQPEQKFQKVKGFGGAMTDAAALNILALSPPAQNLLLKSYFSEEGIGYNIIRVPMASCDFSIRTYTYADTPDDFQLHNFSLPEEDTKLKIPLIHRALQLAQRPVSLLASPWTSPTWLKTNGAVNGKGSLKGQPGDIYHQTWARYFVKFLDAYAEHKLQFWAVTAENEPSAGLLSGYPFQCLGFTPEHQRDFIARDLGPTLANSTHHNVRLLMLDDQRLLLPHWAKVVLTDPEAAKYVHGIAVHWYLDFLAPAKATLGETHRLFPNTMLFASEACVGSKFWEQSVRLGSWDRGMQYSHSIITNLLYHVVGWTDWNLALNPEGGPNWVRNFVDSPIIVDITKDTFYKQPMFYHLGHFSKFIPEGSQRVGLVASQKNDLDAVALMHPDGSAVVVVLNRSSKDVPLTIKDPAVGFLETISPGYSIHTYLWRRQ
Chain of 3',5'-cyclic-AMP phosphodiesterase 4B (Homo sapiens) (Q07343 whole entry, looked up): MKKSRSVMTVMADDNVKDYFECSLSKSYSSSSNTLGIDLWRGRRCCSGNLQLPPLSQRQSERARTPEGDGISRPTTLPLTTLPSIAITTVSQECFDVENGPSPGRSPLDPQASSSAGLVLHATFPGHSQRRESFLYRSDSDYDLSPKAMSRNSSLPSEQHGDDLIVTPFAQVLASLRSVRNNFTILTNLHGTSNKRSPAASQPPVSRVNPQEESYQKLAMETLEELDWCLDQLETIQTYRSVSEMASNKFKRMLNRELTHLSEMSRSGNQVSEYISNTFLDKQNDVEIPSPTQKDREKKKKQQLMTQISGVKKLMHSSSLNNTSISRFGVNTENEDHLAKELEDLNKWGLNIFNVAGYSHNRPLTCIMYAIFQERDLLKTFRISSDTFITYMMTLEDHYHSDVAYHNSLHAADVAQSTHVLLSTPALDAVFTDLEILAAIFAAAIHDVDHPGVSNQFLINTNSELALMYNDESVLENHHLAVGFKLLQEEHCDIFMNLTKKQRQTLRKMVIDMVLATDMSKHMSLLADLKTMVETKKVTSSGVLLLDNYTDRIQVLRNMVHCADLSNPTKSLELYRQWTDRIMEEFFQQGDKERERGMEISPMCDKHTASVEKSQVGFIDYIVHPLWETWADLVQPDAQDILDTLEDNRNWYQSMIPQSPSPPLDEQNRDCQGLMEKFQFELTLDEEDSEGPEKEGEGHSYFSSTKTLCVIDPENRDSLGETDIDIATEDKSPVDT
Chain of Cytochrome P450 1A2 (Homo sapiens) (P05177 whole entry, looked up): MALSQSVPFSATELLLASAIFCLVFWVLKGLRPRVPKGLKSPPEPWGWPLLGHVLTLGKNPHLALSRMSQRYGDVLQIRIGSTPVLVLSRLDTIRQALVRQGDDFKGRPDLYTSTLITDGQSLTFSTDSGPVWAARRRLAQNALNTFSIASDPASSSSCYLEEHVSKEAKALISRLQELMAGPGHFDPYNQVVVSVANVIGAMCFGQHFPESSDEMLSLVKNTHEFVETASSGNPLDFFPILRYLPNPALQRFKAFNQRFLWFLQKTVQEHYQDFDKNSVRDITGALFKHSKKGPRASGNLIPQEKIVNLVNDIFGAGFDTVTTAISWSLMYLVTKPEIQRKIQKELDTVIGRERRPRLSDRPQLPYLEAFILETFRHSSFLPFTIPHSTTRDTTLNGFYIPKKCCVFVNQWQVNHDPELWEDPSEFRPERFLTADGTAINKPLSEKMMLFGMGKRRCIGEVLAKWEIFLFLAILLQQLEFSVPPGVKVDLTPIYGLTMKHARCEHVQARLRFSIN
Chain of Dual specificity protein kinase CLK4 (Homo sapiens) (Q9HAZ1 whole entry, looked up): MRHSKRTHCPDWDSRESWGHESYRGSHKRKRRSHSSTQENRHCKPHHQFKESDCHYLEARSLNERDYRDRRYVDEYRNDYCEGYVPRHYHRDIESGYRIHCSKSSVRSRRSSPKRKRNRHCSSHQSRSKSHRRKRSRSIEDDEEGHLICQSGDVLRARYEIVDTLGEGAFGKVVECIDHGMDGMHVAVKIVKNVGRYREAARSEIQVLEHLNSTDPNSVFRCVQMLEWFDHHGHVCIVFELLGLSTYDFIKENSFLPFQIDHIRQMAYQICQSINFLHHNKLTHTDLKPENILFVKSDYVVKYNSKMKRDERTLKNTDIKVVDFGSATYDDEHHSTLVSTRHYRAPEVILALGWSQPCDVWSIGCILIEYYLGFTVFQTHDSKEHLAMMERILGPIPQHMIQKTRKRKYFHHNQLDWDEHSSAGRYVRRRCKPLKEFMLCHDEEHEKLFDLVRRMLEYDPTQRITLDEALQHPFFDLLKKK
Chain of Cytochrome P450 3A4 (Homo sapiens) (P08684 whole entry, looked up): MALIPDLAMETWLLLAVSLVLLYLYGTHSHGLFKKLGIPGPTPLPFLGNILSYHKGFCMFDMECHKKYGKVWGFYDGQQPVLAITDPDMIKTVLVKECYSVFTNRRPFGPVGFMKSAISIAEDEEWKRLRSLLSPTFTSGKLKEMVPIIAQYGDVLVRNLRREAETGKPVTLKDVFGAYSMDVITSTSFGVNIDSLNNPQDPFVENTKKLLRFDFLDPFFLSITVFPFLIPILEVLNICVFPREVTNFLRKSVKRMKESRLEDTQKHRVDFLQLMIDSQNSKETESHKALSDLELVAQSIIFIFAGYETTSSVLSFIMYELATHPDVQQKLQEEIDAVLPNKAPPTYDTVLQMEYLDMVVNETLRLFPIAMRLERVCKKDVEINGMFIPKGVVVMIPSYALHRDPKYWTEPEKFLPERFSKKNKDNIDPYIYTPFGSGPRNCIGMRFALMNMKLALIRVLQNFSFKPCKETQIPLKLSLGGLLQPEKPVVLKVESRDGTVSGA
Chain of Ubiquitin carboxyl-terminal hydrolase 1 (Homo sapiens) (O94782 whole entry, looked up): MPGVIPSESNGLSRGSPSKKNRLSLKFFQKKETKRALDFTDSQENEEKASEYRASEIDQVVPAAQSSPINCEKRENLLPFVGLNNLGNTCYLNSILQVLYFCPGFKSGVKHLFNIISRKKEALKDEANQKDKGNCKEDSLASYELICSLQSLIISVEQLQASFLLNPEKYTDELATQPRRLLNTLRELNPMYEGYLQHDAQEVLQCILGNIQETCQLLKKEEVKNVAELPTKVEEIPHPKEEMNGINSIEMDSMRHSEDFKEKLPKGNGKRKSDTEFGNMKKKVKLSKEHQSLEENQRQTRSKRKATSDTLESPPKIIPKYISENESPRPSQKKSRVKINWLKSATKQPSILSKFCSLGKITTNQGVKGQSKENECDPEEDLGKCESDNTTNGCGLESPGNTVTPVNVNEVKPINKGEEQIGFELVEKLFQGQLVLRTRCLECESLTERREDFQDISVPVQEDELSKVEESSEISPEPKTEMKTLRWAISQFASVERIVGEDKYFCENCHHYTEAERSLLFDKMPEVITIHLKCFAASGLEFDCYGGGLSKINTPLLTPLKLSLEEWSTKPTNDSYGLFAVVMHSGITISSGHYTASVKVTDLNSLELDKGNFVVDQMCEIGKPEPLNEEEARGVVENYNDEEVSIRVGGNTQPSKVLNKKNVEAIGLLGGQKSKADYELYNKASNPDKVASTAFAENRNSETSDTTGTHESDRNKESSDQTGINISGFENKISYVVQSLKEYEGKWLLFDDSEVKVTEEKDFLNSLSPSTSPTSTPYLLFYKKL
Chain of Cytochrome P450 2C19 (Homo sapiens) (P33261 whole entry, looked up): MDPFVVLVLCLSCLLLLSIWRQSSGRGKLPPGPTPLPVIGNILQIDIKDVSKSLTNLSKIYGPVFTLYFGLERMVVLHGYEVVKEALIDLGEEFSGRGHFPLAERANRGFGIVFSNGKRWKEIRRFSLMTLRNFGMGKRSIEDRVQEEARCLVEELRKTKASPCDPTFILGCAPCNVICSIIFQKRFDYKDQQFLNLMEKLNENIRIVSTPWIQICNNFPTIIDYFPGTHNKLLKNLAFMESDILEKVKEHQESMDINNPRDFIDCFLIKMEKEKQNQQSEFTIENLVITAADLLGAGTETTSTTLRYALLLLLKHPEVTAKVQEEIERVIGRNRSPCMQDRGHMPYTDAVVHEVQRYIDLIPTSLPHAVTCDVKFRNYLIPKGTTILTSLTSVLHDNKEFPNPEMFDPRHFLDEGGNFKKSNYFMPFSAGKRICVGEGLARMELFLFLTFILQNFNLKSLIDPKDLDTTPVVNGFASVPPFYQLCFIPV

O=C(Nc1ccccc1)N1CCC2(CC1)CCN(S(=O)(=O)c1ccccc1)CC2
-0.439%: max response [9, 17]
inactive: Potency [1] > 11.4 µM | activity change, negative = inhibition [2] -0.036% | activity change, negative = inhibition [4] 21.1% | Potency [5] > 46 µM | outcome [6] | Potency [7] | Potency [8] | activity change, negative = inhibition [9] 3.55%
active: Potency [3] 7.94 µM
7.34%: max response [9, 18]

Cc1cnc(CNc2ccnc(-c3ccccc3C(F)(F)F)n2)cn1
inactive: Potency [1] > 11.4 µM | activity change, negative = inhibition [2] 2.04% | activity change, negative = inhibition [4] 0.146% | activity, negative = inhibition [10] 2.4% | Potency [11] > 46 µM | Potency [5] > 46 µM | outcome [6] | Potency [7] | activity change, negative = inhibition [9] 8.15% | Potency [12] | Potency [13] | Potency [14] | Potency [15]
12.9%: max response [9, 17]
20.7%: max response [9, 18]
active: Potency [3] 15.8 µM

CC(=O)N1CCC2(CCCN(c3ccccc3)C2)CC1
inactive: Potency [1] > 11.4 µM | activity change, negative = inhibition [2] -11.7% | Potency [3] | activity change, negative = inhibition [4] 9.86% | activity, negative = inhibition [10] -0.0216% | Potency [5] > 46 µM | outcome [6] | Potency [7] | Potency [8]

CN(C)c1ncc2ncc(=O)n(Cc3ccc(F)cc3)c2n1
active: Potency [3] 3.98 µM | Potency [16] 3.16 µM
11.9%: max response [9, 18]
6.58%: max response [9, 17]
inactive: Potency [1] > 11.4 µM | activity change, negative = inhibition [2] -9.88% | activity change, negative = inhibition [4] 4.28% | activity, negative = inhibition [10] -10.9% | Potency [5] > 46 µM | Potency [7] | Potency [8] | activity change, negative = inhibition [9] 2.54%
